Most compounds without a hit are left out; they make up all but 9.8% or so of the library.
KDM4E inh = JMJD2E (human) inhibition; B2RXH2; JMJD2E catalytic domain, FDH-coupled NADH fluorescence (FDH is formaldehyde dehydrogenase); Potency, µM (top dose mostly 57.1 µM), actives largely listed as inhibitors; actives 1.6% (n = 230,000); active = well fitted inhibition curve with a large enough effect, not every such curve was filed as active; inconclusive = small, poorly fitted or top-dose-only effect, or another doubt; inactive = no such curve, though single readings can be large or run the other way; note: nearly all actives have a fitted effect of over 50% in size
Target sequence (B2RXH2 1-337 limits assumed): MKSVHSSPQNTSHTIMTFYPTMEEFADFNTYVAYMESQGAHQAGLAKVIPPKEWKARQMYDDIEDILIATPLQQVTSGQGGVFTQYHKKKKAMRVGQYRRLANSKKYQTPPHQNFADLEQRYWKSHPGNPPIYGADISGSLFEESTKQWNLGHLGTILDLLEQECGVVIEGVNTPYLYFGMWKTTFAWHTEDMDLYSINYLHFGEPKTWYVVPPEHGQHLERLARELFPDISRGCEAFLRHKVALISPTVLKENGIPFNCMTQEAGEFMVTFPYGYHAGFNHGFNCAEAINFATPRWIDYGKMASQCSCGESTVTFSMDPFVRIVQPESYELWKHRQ
HPGD block = blocks human HPGD enzyme activity; P15428; purified HPGD, NADH fluorescence kinetic, PGE2 substrate; Potency, µM, most hits filed as inhibitors; actives 4.3% (n = 150,000); AID 894; active = well fitted inhibition curve with a large enough effect, not every such curve was filed as active; inconclusive = small, poorly fitted or top-dose-only effect, or another doubt; inactive = no such curve, though single readings can be large or run the other way
Target sequence (P15428 whole entry, looked up): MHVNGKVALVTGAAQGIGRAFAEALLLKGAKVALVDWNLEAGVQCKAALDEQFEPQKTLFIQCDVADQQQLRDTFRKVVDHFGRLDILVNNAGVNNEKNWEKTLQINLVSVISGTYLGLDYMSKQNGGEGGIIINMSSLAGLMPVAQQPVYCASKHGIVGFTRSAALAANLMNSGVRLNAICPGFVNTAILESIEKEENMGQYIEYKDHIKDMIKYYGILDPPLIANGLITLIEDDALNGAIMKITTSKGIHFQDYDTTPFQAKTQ
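NADH formation kinetics: reaction with 30 uM PGE2 and 1 mM NAD+ (final), 20 nM enzyme, Tris-HCl pH 8 with Tween 20, after 15 min compound preincubation at room temperature. Fluorescence change, last versus first of five reads.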
ALDH1A1 block = blocks purified human ALDH1A1 activity. P00352. Purified ALDH1A1, NADH fluorescence, propionaldehyde substrate. Potency, µM (titrated, usually from 75.3 µM), actives largely listed as inhibitors. actives 7.3% (n = 220,000). AID 1030; active = well fitted inhibition curve with a large enough effect, not every such curve was filed as active; inconclusive = small, poorly fitted or top-dose-only effect, or another doubt; inactive = no such curve, though single readings can be large or run the other way
HTT ATP protect = Huntington cell model cytoprotection by ATP luminescence; PC12 HTT-Q103 induced, cytoprotection, ATP luminescence, 40 h; Potency, µM (top dose mostly 56.4 µM), actives largely listed as activators; actives 0.14% (n = 230,000); AID 1471; note: nearly all actives have a fitted effect of over 45% in size
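Compounds added alongside 100 nM tebufenozide, which induces toxic Q103 huntingtin exon 1-GFP in stable PC12 cells; surviving cells quantified by luminescent ATP measurement. Medium: phenol red-free DMEM, 5% equine and 5% calf serum.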
CBFb RUNX1 block = CBF-beta/RUNX1 interaction disruption; Q01196+Q13951; AlphaScreen CBFb-His/RUNX1-biotin binding, biochemical; Potency, µM (doses to about 59.8 µM), actives largely listed as inhibitors; 230,000 tested, under 10 active
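Room-temperature protein-protein interaction test with 30 nM each of His-tagged CBF-beta and biotinylated RUNX1, 15 min with compound, then 90 min with nickel plus streptavidin beads. Signal read in AlphaScreen mode.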
HttQ103 aggreg = inhibitors of mutant huntingtin aggregate formation in PC12 cells; PC12 HttQ103-GFP aggregates, Acumen cytometry, 40 h; Potency, µM (titrated, usually from 46.1 µM), actives largely listed as inhibitors; actives 1.1% (n = 220,000); AID 1688; note: nearly all actives have a fitted effect of over 60% in size
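Ecdysone-promoter PC12 model expressing HTT exon 1 Q103 fused to GFP, induced by tebufenozide at 100 nM final. Compounds titrated; aggregates sized 1–25 µm scored on a 488 nm laser cytometer.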
Hits are given with their value; n = inactive; u = inconclusive; x = no result shown; [ ] = remark or other dose. Unless noted, calls come from the whole dose curve; as a rule, active = well fitted curve in the direction sought with a large enough effect; inconclusive = small, poorly fitted or top-dose-only effect, or another doubt; inactive = no such curve, though single readings can be large; an effect the other way counts as inactive or inconclusive.

SMILES	KDM4E inh	HPGD block	ALDH1A1 block	HTT ATP protect	CBFb RUNX1 block	HttQ103 aggreg
O=C(CCNc1ccc(F)c(Cl)c1)c1ccco1	n	n	3.5µM	n[10 µM]	n	n
COCCNC(=O)C1(C)C=CCN1C(C)=O (stereo not drawn)	n	n	n	n	n	x
Cc1ccc(C)c(NC(=O)CN(C)S(=O)(=O)c2cccc3cccnc23)c1	n	x	x	n[10 µM]	n	n[9.22 µM]
O/N=C\c1ccc(-c2ccccc2)o1	n	14µM	n	n[10 µM]	n	n
Cc1ccc(OCCCN2C(=O)C(=O)c3cccc(C)c32)cc1	n	18µM	0.071µM	n	n	n
Cc1nn(-c2ccccc2)c(N)c1N=Nc1cccc(S(=O)(=O)N2CCOCC2)c1	n	x	x	n[10 µM]	x	n[9.22 µM]
COc1ccc(-n2c(C)cc(-c3csc(NC(=O)c4ccc(S(=O)(=O)N(C)C)cc4)n3)c2C)cc1	n	n	2.2µM	n[10 µM]	n	n
c1ccc(-c2csc(NNC3=NCCCCC3)n2)cc1	n	u	31.6µM	n[10 µM]	n	n
Cc1ccnc(NC(=S)NC(=O)/C=C/c2ccco2)c1	u	n	u	n	n	u
COc1cccc(CN(C(=O)Cn2nnc(-c3ccccc3F)n2)C(C(=O)NC(C)(C)C)c2ccncc2)c1 (stereo not drawn)	n	x	24µM	n[10 µM]	n	n[9.22 µM]
CCCCN1C(=O)C(NC(C)=O)c2cc(Br)ccc21 (stereo not drawn)	n	n	0.18µM	n	n	n
COCC(=O)Nc1ccc(C)c(Cl)c1	n	14µM	n	n[0.074 µM]	n	n
O=C(CC1C(=O)NCCN1C/C=C/c1ccccc1)NCCCC1CCCC1 (stereo not drawn)	n	x	u	n[10 µM]	n	n[9.22 µM]
C1CSC2(N1)C1CC3CC(C1)CC2C3 (stereo not drawn)	n	n	n	1.6µM	n	x
CC(C)(C)N1CSC(=S)N(Cc2ccccc2)C1	n	x	32µM	n	n	n
CCCC(O)(CCC)C(=O)NN(C(=O)CCl)c1ccccc1	n	n	25.1µM	n[10 µM]	n	u
Cc1ccccc1C(=O)N1CCN(c2ccc(NC(=O)c3ccco3)cc2Cl)CC1	n	u	u	n[10 µM]	n	12.6µM
O=C1c2ccccc2NC(c2ccc(Cl)cc2Cl)N1O (stereo not drawn)	u	n	n	n	n	u
Cc1ccc2nc(C)/c(=N\O)c(C)nc2c1	u	n	n	n	n	n
Cc1ccc(NC(=O)c2cc(-n3cnnc3)ccc2Cl)cc1	n	n	n	n[10 µM]	u	n
O=C(/C=C/c1cccc2ccccc12)N1CCOCC1	u	x	x	n[10 µM]	n	n[9.22 µM]
COc1ccccc1Nc1nc(Cl)c(C=O)s1	n	x	18µM	n[10 µM]	n	n
CCn1c(C(=O)N2CCCC(C(=O)NCCCc3ccccc3)C2)cc2sccc21 (stereo not drawn)	n	n	u	n[10 µM]	n	u
COc1ccc(CNc2nc(-c3ccc(N(C)C)cc3)nc3ccccc23)c(OC)c1	x	x	u	n	x	x
OCc1cc([C@@H](O)CNCCCCCCOCCCCc2ccccc2)ccc1O	n	n	n	n	n	x
SMILES	KDM4E inh	HPGD block	ALDH1A1 block	HTT ATP protect	CBFb RUNX1 block	HttQ103 aggreg
C=CCNC(=O)c1ccccc1NC(=O)Cc1ccccc1[N+](=O)[O-]	n	x	n	n[10 µM]	n	n
CCOC(=O)c1c(C)c(/C=N/Nc2ccccc2)n(C)c1C	n	x	u	n[10 µM]	n	n
CCCCNC(=O)CCNS(=O)(=O)c1ccc(C)cc1	n	n	n	n	n	n
O=C(CC(=O)c1ccccc1O)c1cccc(F)c1	u	20µM	n	n	n	u
CCNC(=S)N1CCN(C(c2ccccc2)c2ccccc2)CC1	n	n	3.16µM	n[10 µM]	n	u
O=C(CCc1nnc(CCCCc2ccccc2)o1)N1CCCCC1CCO (stereo not drawn)	n	x	x	n[10 µM]	n	n[9.22 µM]
COC(=O)c1cccc2c1-c1ccccc1/C2=N/O	n	n	n	n	n	10µM
Cc1sc(NC(=O)CN2CCOCC2)nc1-c1ccc2c(c1)CCN2S(=O)(=O)c1ccccc1	n	n	n	n	n	7.1µM
Cc1[nH]n(C(N)=S)c(=O)c1C(c1ccccc1)C(C#N)C#N (stereo not drawn)	n	n	32µM	n[10 µM]	n	n
Nc1ccc2c3c(cccc13)C(=O)N(c1ccccc1)C2=O	u	x	28.2µM	n	n	u
O=C(NC1=NCCS1)c1ccccc1OCc1ccccc1Cl	n	x	n	n	n	n
CC(C)Cn1c2c(c(O)c(C(=O)Nc3ncccc3O)c1=O)CCCC2	u	n	7.9µM	n[10 µM]	n	u
COc1ccc(Nc2ncnc3ccc([N+](=O)[O-])cc23)c(OC)c1	n	x	u	n	n	u
C(=N\n1cnnc1)/c1cn(Cc2ccccc2)c2ccccc12	n	n	13µM	n	n	n
O=C(CSCc1ccc([N+](=O)[O-])cc1)NN=C1CCCCCC1	n	n	5µM	n[10 µM]	n	n
N#CCCCS(=O)(=O)c1nnnn1-c1ccc(F)cc1Br	n	n	18µM	7.1µM	n	x
COc1ccc(S(=O)(=O)N2CCC(C(=O)N3CCCCCC3)CC2)cc1	n	16µM	u	n	n	n
CC1(C)C(=O)OC(/C=C\c2ccccc2)C(C)(C)C1=O (stereo not drawn)	n	x	n	n	n	n
CN(Cc1cccnc1)Cc1cn[nH]c1-c1ccc(-c2ccccc2)cc1	n	x	x	n[10 µM]	n	n[9.22 µM]
CCOC(=O)N1CCN(C(=O)Nc2sc3nc4n(c(=O)c3c2C)CCC(C)CC4)CC1 (stereo not drawn)	n	n	12.6µM	n	n	n
Cc1cc(=O)n(-c2ccc(O)cc2)[nH]1	u	n	0.794µM	n	n	u
CCN(CC)C(=O)CCCOc1ccc(Cl)cc1Cl	n	25.1µM	n	n	n	n
Cc1cc(/C=C2\NC(=O)NC2=O)c(C)n1-c1cccnc1	u	x	x	n[10 µM]	n	n[9.22 µM]
COC(=O)C1=C(C)NC(=O)NC1c1ccsc1 (stereo not drawn)	n	n	n	n	n	n
CCOc1cc(OCC)c(C(=O)CCC(=O)O)cc1OCC	x	x	x	n	x	n
CON1C(=O)C(=O)N(OC)C(C)(C)C1(C)C	n	n	20µM	n[10 µM]	n	n
O=C(O)C[C@@H](C(=O)O)C1c2ccccc2-c2ccccc21	x	n	n[13.5 µM]	n[10 µM]	x	x
C=CCN(CC=C)C(=S)Nc1ccc2nsnc2c1	u	x	11.2µM	n	n	n
CCc1nc2c(sc3nc4c(cc32)COC(C)(C)C4)c(=O)n1Cc1ccccc1	n	u	0.71µM	n	n	n
Cc1ccc(C)c(S(=O)(=O)N2CCCOC2CNC(=O)C(=O)NCc2cccnc2)c1 (stereo not drawn)	n	x	n	n	n	n

Assay outcomes deposited in PubChem BioAssay by National Center for Advancing Translational Sciences (NCATS).
